Inconclusive results are not listed. The source made the active and inactive calls. Calls come from the whole dose curve; as a rule, active = well fitted inhibition curve with a large enough effect in the repeat runs; inconclusive = weak or mixed curves; inactive = flat fitted curve, though single readings scatter.
Target: Voltage-gated inwardly rectifying potassium channel KCNH2 (Homo sapiens) (UniProt Q12809)
Test: Human Ether-a-go-go-Related Gene (hERG) channel small molecule antagonists: fluorescence cell-based qHTS assay (AID 1671200);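 note: hERG-expressing U2OS cells given a thallium stimulus after FluxOR II dye loading; nearly all actives have a fitted effect of over 50% in size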
Conditions: hERG-U2OS cells, FluxOR thallium flux fluorescence; series mostly up to 76.8 µM; activity change, negative = inhibition: at the top concentration
Procedure, shortened: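 Cell line hERG-U2OS; dye FluxOR II, 1 h RT dark; Tl+ stimulus; ex 480/em 540 nm, read each second for 2 min.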
% is set by controls: 0 for no effect and ±100 for the full control effect.

Voltage-gated inwardly rectifying potassium channel KCNH2 (Homo sapiens), sequence (Q12809 whole entry, looked up): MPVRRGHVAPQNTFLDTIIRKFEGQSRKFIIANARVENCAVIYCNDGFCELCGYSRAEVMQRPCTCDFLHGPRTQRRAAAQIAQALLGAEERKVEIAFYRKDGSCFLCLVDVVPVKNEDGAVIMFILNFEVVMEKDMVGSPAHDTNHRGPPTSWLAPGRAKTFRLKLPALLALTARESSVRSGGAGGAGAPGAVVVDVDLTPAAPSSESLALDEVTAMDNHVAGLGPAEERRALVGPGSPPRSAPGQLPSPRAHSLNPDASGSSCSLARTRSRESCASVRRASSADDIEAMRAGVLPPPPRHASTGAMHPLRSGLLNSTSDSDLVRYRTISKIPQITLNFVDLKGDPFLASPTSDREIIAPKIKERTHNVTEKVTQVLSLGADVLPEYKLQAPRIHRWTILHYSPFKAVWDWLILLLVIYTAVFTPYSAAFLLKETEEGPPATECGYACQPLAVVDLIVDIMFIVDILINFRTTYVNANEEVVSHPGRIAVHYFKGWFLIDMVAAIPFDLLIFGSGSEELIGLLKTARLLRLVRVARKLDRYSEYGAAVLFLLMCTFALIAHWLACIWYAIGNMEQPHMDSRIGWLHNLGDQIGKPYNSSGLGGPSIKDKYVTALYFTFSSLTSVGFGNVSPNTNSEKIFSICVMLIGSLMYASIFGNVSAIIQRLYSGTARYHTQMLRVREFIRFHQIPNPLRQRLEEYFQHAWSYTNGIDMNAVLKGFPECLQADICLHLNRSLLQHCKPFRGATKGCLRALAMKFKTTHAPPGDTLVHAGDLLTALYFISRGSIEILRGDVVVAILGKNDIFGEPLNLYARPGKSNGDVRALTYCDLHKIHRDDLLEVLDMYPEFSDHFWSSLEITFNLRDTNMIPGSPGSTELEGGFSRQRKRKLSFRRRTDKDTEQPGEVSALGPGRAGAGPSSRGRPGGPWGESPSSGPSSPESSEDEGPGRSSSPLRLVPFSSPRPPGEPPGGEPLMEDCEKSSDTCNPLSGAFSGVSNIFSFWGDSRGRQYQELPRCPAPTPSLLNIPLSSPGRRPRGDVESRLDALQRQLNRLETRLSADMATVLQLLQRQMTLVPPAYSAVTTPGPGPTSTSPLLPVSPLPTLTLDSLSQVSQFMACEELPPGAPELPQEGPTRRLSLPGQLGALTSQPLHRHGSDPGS

Row | SMILES | activity change, negative = inhibition | Potency
1 | O=C(O)c1ccccc1C(=O)Nc1cccc2ccccc12 | -0.677% (inactive) | 
2 | CNC(C)Cc1ccccc1OC (centres undefined) | -8.77% [at 35.3 µM] (inactive) | 
3 | COC(=O)C(C)N(C(=O)Cc1ccccc1)c1c(C)cccc1C (centres undefined) | -10.2% (inactive) | 
4 | CC(C)=CCOc1c2occc2cc2ccc(=O)oc12 | -3.88% [at 35.3 µM] (inactive) | 
5 | CCCCNP(N)(N)=S | 3.76% (inactive) | 
6 | COC(=O)C(Br)CBr (centres undefined) | 0.414% (inactive) | 
7 | Cc1ccc2ccccc2c1 | -9% (inactive) | 
8 | COC(C)(C)CCC[C@H](C)C/C=C/C(C)=C/C(=O)OC(C)C | -17.3% (inactive) | 
9 | COC(N)=O | -2.13% (inactive) | 
10 | CCCC(=O)Cl | -6.48% (inactive) | 
11 | NC(=O)CI | -0.852% (inactive) | 
12 | CCBr | 21.7% (inactive) | 
13 | NNC(=O)c1cccnc1 | -0.193% (inactive) | 
14 | Cc1cc(=O)[nH]o1 | 6.1% (inactive) | 
15 | N#CCc1ccccc1 | 0.29% (inactive) | 
16 | CC(Cl)Cl | -0.0946% (inactive) | 
17 | CCCN(CCCl)c1c([N+](=O)[O-])cc(C(F)(F)F)cc1[N+](=O)[O-] | -17.7% (inactive) | 
18 | COc1cc(CC(C)N)cc2c1OCO2 (centres undefined) | 0.927% (inactive) | 
19 | CCOP(=O)(OCC)SCCSCC |  | inactive
20 | CCCCCCC#N | 1.11% (inactive) | 
21 | CC(C)(C)C(O)C(Oc1ccc(Cl)cc1)n1cncn1 (centres undefined) | -4.58% (inactive) | 
22 | NC(=O)C(Cl)(Cl)Cl | 7.92% (inactive) | 
23 | Brc1ccc(Oc2ccccc2)cc1 | -13.8% (inactive) | 
24 | CCOP(O)OCC | -0.781% (inactive) | 
25 | Cc1ccc(N)cc1C | 0.764% (inactive) | 
26 | O=C(NC(=O)c1c(F)cccc1F)Nc1cc(Cl)c(Oc2ncc(C(F)(F)F)cc2Cl)c(Cl)c1 | -20.7% (inactive) | 
27 | CCCN(CC1CC1)c1c([N+](=O)[O-])cc(C(F)(F)F)cc1[N+](=O)[O-] | -9.39% (inactive) | 
28 | C=CCC1([C@H](C)CCC)C(=O)NC(=O)NC1=O | 4.13% (inactive) | 
29 | CCCCCCCCCCOC(=O)c1ccccc1C(=O)OCCCCCCCCCC | 1.09% (inactive) | 
